# Myeloid diff MLP – induction of myeloid progenitor differentiation, primary screen, cell-based, flow cytometry, MLPCN library | calls only at 10 µM | hit rate 1% among 360,000 | AID 624256, 2012 | ER-HoxA9 myeloid progenitors, lysozyme-GFP differentiation;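 active means normalized GFP-positive differentiation at or above the plate's own cutoff, the solvent-only control mean plus 3 SD; inconclusive means no clear call, values can overlap the other calls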;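 further: cells exposed to compound for four days before flow analysis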
# LAP4-GFP MLPCN – modulators of LAP4-GFP expression in yeast, primary screen, S. cerevisiae, multiplex flow cytometry, MLPCN library; GFP response vs DMSO, % at 10 µM; 3 h; median GFP as percent of DMSO wells; hit rate 0.34% among 320,000; AID 2023, 2009;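 active means GFP response vs DMSO above a set limit, about the screen mean plus 3 SD, cut at about 150% in these data; inconclusive means under 70 cell events counted for the yeast strain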
# MEP2 TOR yeast – modulators of MEP2-GFP levels in yeast, primary screen, S. cerevisiae, multiplex flow cytometry, MLPCN library. S. cerevisiae MEP2-GFP strain, 3 h; 100% = DMSO control level. hit rate 0.51% among 330,000. GFP response vs DMSO, % at 10 µM. AID 2016, 2009;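 active means GFP response versus DMSO above a set limit, roughly screen mean plus 3 SD, cut at about 180% in these data; inconclusive means fewer than 70 cells counted for a yeast strain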;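 further: median GFP fluorescence of the barcode-gated MEP2-GFP cells per well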
# RPL19A-GFP yeast – RPL19A-GFP expression modulators in yeast, primary screen, cell-based, S. cerevisiae, multiplex flow cytometry, MLPCN; S. cerevisiae RPL19A-GFP strain, 3 h; hits give low values; percent response vs DMSO, % at 10 µM; hit rate 0.3% among 330,000; AID 2025, 2009;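 active means percent response vs DMSO below 50%; inconclusive means fewer than 70 events counted for the yeast strain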;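 further: median channel GFP fluorescence of the barcoded RPL19A-GFP strain; lower means less RPL19A-GFP as with rapamycin TOR inhibition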
# AGP1-GFP MLPCN – modulators of AGP1-GFP expression in yeast TOR pathway, primary screen, cell-based, multiplex flow cytometry, S. cerevisiae, MLPCN library | 3 h; GFP as percent of DMSO wells | AID 2066, 2009 | hit rate 0.02% among 320,000 | GFP response vs DMSO, % at 10 µM;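 active means GFP response relative to DMSO above a set limit, near screen average plus 3 SD, cut at about 150% in these data; inconclusive means fewer than 70 cells counted for the yeast strain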;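 further: median GFP channel fluorescence of the gated AGP1 strain per well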
# CIT2-GFP yeast – modulators of CIT2-GFP expression in yeast, primary screen, S. cerevisiae, GFP fusion, multiplex flow cytometry, MLPCN library; S. cerevisiae CIT2-GFP strain, 3 h; 100 means same as DMSO wells; GFP response vs DMSO, % at 10 µM; hit rate 0.065% among 320,000;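 active means GFP response relative to DMSO above a set limit, near the screen mean plus 3 SD, cut at about 150% in these data; inconclusive means Fewer than 70 cells measured for a yeast strain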;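 further: ratio of well median GFP fluorescence to mean of DMSO wells on the plate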
# A number is an active result; n = inactive; u = inconclusive; x = no result shown; + = active, no number; [ ] = remark or other dose. Hits are enriched below; roughly 1.8% of the tested compounds scored in any of these assays.
SMILES,Myeloid diff MLP,LAP4-GFP MLPCN,MEP2 TOR yeast,RPL19A-GFP yeast,AGP1-GFP MLPCN,CIT2-GFP yeast
O=C(C1CCC1)N1CCCc2cc(S(=O)(=O)N3CCN(c4ccccc4)CC3)ccc21,n,n,n,n,n,n
c1cncc(-c2nc(-c3cccs3)cs2)c1,+,n,n,n,n,n
COc1ccc(CNC(=O)CSc2nnc3nc(C)cc(C)n23)cc1OC,+,n,n,n,n,n
O=C(Cn1ncc2c(=O)oc3ccccc3c21)N1CCCN(Cc2ccccc2F)C1,+,n,n,n,n,n
CC/C(C)=N/Nc1nc2c(c(=O)[nH]c(=O)n2C)n1CCc1ccccc1,x,n,242[may fluoresce violet],n,u,u
Cc1ccc(NC2=CC(=O)CC(C)(C)C2)c(N)c1,+,n,n,n,n,n
CCOC(=O)/C(=C/C=C1\Sc2cc(C)c(C)cc2N1CC)C(C)=O,+,x,x,x,x,x
O=[N+]([O-])c1cc(C2Nc3cccc4cccc(c34)N2)ccc1Cl,+,n,n,n,n,n
CCOC(=O)C1CCN(S(=O)(=O)c2c(C(=O)N3CCCCC3)c(C)n(C)c2C)CC1,n,n,n,n,n,n
CCOc1ccccc1CN1CCN(C/C=C/c2ccc(OC)cc2)CC1CCO (configuration not stated),n,n,n,n,n,n
CC(C)c1ccc(C2C3CSCC=C3C(C#N)=C(N)C2(C#N)C#N)cc1 (configuration not stated),x,169.6,n,n,n,n
CCCCN(C)CCN1C(=O)C2C(C(=O)Nc3ccc(Cl)cc3)C3C=CC2(O3)C1C(=O)NC1CCCCC1 (configuration not stated),n,n,n,n,n,n
Fc1ccccc1COc1ccc(Br)cc1CNCC1CCCO1 (configuration not stated),n,n,n,n,n,n
CS(=O)(=O)N1CCN(c2ccc([N+](=O)[O-])cc2F)CC1,n,n,n,n,n,n
CCC(C)c1c(O)nc(SCC(=O)N2CCCCC2)[nH]c1=O (configuration not stated),n,n,n,n,n,n
Cc1cc(C)nc(SC2=CS(=O)(=O)c3ccccc32)n1,+,n,n,n,n,n
NNC(=O)CCN(Cc1ccco1)S(=O)(=O)c1ccc(Cl)cc1,n,n,n,n,n,n
CCOC(=O)C1(CC2CC2)CCN(C(=O)c2ocnc2C)CC1,+,n,n,n,n,n
CCCCCn1c(=N)c(S(=O)(=O)c2ccc(Cl)cc2)cc2c(=O)n3cccc(C)c3nc21,n,n,297[may fluoresce violet],n,u,u
Cc1ccc(NC(=O)/C(C#N)=C/c2ccc(C)s2)c(C)c1,n,n,468[may fluoresce violet],n,u,u
O=C(NC12CC3CC(CC(C3)C1)C2)c1ccc(N2CCNCC2)c([N+](=O)[O-])c1,+,n,n,n,n,n
CC1=CC(=C(C#N)c2nc3ccccc3s2)C=C(C)N1c1ccc(F)cc1,n,n,n,n,n,n
N#Cc1ccc(-c2ccc(Cl)cc2)nc1SCC(=O)c1cccc(Cl)c1,+,n,n,n,n,n
O=[N+]([O-])c1ccc(-c2ccc(/C=N/Nc3nc(NCc4ccccc4)nc(N4CCOCC4)n3)o2)cc1,+,n,n,n,n,n
CC(C)C[C@@H]1O[C@H](C(C)C)Cc2[nH][nH]c(=O)c21,n,x,x,x,x,x
Cc1cc(SCC(=O)Nc2cccc(S(=O)(=O)NC3=NCCCCC3)c2)c(C)cc1Br,+,n,n,n,n,n
COCCNC(=O)c1ccc(Cl)c(Cl)c1,n,215,286,n,n,183
NNC(=O)c1ccc(Cn2cc(Br)c(N)n2)cc1,+,n,n,n,n,n
C[C@H](CO)N1C[C@H](C)[C@H](CN(C)Cc2ccncc2)Oc2ncc(C#CC3CC3)cc2C1=O,n,x,x,x,x,x
